KB-3-1 cytotox: qHTS assay for MDR1-selective chemotherapeutics: Primary screen using the parental adenocarcinoma cell KB-3-1 | KB-3-1 viability, CellTiter-Glo ATP luminescence, 72 h | Potency, µM (top dose mostly 46.1 µM), usual class: cytotoxic | hit rate 1.4% among 400,000 | AID 1347075, 2019; also: % is scaled to controls: 0 for no effect and ±100 for the full control effect; nearly all actives have a fitted effect of over 60% in size
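KB-3-1 parental drug-naive adenocarcinoma cells in DMEM/10% FBS, incubated 72 h at 37 C with pin-transferred compounds across a concentration series. Viability by CellTiter-Glo luminescence; concentration-response curves fitted after normalization.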
HT1080 IDH1KD tx: qHTS for induction of synthetic lethality in tumor cells producing 2HG: qHTS for the HT-1080-IDH1KD cell line; AID 686971, 2013; HT-1080 IDH1 knockdown viability, ATP luminescence, 48 h; Potency, µM (doses to about 46.1 µM), for inactives: at the highest dose activity, negative = toxicity, most hits filed as cytotoxic; hit rate 2% among 360,000;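 also: 0% = DMSO wells and -100% = cell-free medium wells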
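After a 2 h attachment period, IDH1KD HT-1080 cells took pin-transferred compound for 48 h at 37 °C; ATP-based luminescence after 10 min room-temperature reagent incubation reported viability.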
SW480 rerep: A quantitative high throughput screen for small molecules that induce DNA re-replication in SW480 colon adenocarcinoma cells | SW480 DNA re-replication, Hoechst DNA content imaging, 48 h | Potency, µM (doses to about 46.1 µM), without a hit: at the highest dose re-replication activation, usual class: activators | hit rate 1.8% among 340,000 | AID 624297, 2012; also: % of control where 0% means no effect; nearly all actives have a fitted effect of over 55% in size
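Treated cells incubate 48 hr (37 C, 5% CO2), are stained 40 min with Hoechst, and nuclear fluorescence is enumerated; a rise in nuclei with high DNA signal marks re-replication.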
MCF10A rereplic: A quantitative high throughput screen for small molecules that induce DNA re-replication in MCF 10a normal breast cells; MCF 10A DNA re-replication, Hoechst nuclear intensity, 48 h; Potency, µM (doses to about 46.1 µM), without a hit: at the highest dose activity, positive = re-replication, hits mostly activators; hit rate 2.9% among 350,000; also: % of control where 0% means no effect; nearly all actives have a fitted effect of over 50% in size
KB-V1 cytotox: qHTS assay for MDR1-selective chemotherapeutics: Primary screen using the drug-selected MDR subline cells KB-V1; hit rate 3.4% among 400,000; KB-V1 MDR cells viability, CellTiter-Glo, 72 h; Potency, µM (top dose mostly 46.1 µM), hits mostly cytotoxic; also: % is scaled to controls: 0 for no effect and ±100 for the full control effect; nearly all actives have a fitted effect of over 60% in size
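Luminescent ATP read-out (CellTiter-Glo, 10 min) measures survival of drug-selected KB-V1 MDR cells after 72 h, 37 degrees C compound exposure. Medium: phenol-red-free DMEM, 10% FBS. Values from fitted concentration-response curves.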
HT1080-NT tox: qHTS for induction of synthetic lethality in tumor cells producing 2HG: qHTS for the HT-1080-NT fibrosarcoma cell line | HT-1080-NT fibrosarcoma viability, CellTiter-Glo ATP luminescence, 48 h | AID 686970, 2013 | hit rate 1.6% among 360,000 | Potency, µM (titrated, usually from 46.1 µM), for inactives: at the highest dose activity, negative = less viability, most hits filed as cytotoxic;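 also: NT is the 2HG producing partner of a matched IDH1 knockdown line; 0% = DMSO-treated cells and -100% = media-only wells without cells; nearly all actives have a fitted effect of over 55% in size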
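Luminescent CellTiter-Glo readout after 48 hours of compound exposure at 37 degrees C defined viability of HT-1080-NT cells. Activity was normalized to DMSO wells and cell-free media wells; concentration-response curves were fitted and assigned curve classes.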
Numbers without * were called inactive; i = inactive; ? = inconclusive; . = no result given; [ ] = remark or other dose. Most compounds without a hit are left out; they make up all but 8% or so of the library. Calls follow the shape of the dose curve; as a rule, active = well fitted curve in the direction sought with a large enough effect; inconclusive = small, poorly fitted or top-dose-only effect, or another doubt; inactive = no such curve, though single readings can be large; an effect the other way counts as inactive or inconclusive. Potency is read from the fitted curve at half-maximal effect.

SMILES	KB-3-1 cytotox	HT1080 IDH1KD tx	SW480 rerep	MCF10A rereplic	KB-V1 cytotox	HT1080-NT tox
Fc1cccc(-n2cc(-c3ccccc3)c3c(=S)nc[nH]c32)c1	?	?	4.3%	8.8%	i	-14.4%
O=C(/C=C/Nc1ccccc1F)c1cccs1	i	-10.3%	1.9%	-3.0%	i	-1.5%
COC(=O)Nc1cccn(Cc2c(Cl)cccc2Cl)c1=O	i	-4.8%	-2.3%	-0.1%	i	1.6%
COc1cccc(Cc2nc3ccccc3nc2SCC(=O)Nc2cc(OC)ccc2OC)c1	i	.	.	.	i	.
O=C(/C=C/c1cccs1)c1ccc(N2CCOCC2)cc1	i	2.3%	4.0%	?	i	1.0%
NCCN1CCN(CC(=O)N2c3ccccc3C(=O)Nc3cccnc32)CC1	i	.	-2.6%	4.1%	i	.
O=C(/C=C/c1ccccc1[N+](=O)[O-])c1ccc(F)cc1	?	-25.3%	?	?	23.1µM*	?
CN(CC(=O)Nc1ccc2c(c1)OCCO2)S(=O)(=O)c1ccc(Br)s1	i	-2.6%	-3.6%	24.9%	i	2.3%
CCc1ccccc1SCc1noc(C(=O)NCC2CCCO2)c1C(=O)O (stereo unspecified)	i	-1.4%	-2.4%	-26.0%	i	28.7%
Cc1nn(Cc2ccc(C(=O)NC3CCCCC3)o2)c(C)c1Br	i	-13.8%	11.4%	?	i	-8.3%
Cc1cccc(C(=O)Nc2nc(C)c(C(=O)Nc3ccc4c(c3)CCC4)s2)c1	?	?	-3.8%	-6.9%	?	11.2µM*
COC(=O)CCC(=O)OC	i	-1.4%	4.61µM*	?	i	-4.5%
Cc1ccsc1/C=C1/CN(C)Cc2c1nc1ccccc1c2C(=O)O	i	6.6%	?	-6.9%	i	7.2%
CCOc1ccc(NC(=S)N(Cc2ccc(N(C)C)cc2)Cc2ccco2)cc1	i	4.6%	10.4%	19.2%	14.6µM*	6.0%
CC1(C)c2[nH]c3ccccc3c2C[C@@H]2C(=O)N(Cc3ccc(F)cc3)C(=O)N21	?	.	1.6%	18.4µM*	?	.
CCc1ccc2nc3nc(C)cc(C)c3c(N)c2c1	i	12.6µM*	2.91µM*	-13.7%	20.6µM*	?
CCN(Cc1ccccc1)c1ccc(/C=C/c2ccnc3ccccc23)cc1	i	.	.	.	i	.
Cc1ccc(C(NC(=O)c2cccc(S(=O)(=O)N3CCN(C)CC3)c2)c2ccccc2)cc1 (stereo unspecified)	i	-6.1%	0.8%	?	i	-11.8%
CCOc1ccc(C=Nc2ccc(/C=C/c3ccnc4ccccc34)cc2)cc1OCC	i	.	.	.	i	.
O=[N+]([O-])c1ccc(N/N=C/c2c[nH]c3ccccc23)cc1	?	?	?	?	?	-25.1%
Cc1cc(C(=O)N/N=C/C=C/c2ccccc2)n[nH]1	i	?	?	-16.0%	i	29.3%
O=C(Cn1c(NCCCO)nc2ccccc21)c1ccco1	i	-2.3%[9.24 µM]	?	18.4µM*	i	1.5%
CCn1c(SCC(=O)OC)nnc1C1CCCCC1	i	7.6%	-4.7%	9.7%	i	4.7%
CCN(CC)c1ccc(C2NC(=O)c3ccccc3N2)cc1 (stereo unspecified)	4.11µM*	?	10.3µM*	5.8µM*	2.31µM*	?
Cc1ccc(NC(=O)CSc2nn(-c3ccccc3)c(=S)s2)cc1S(=O)(=O)N(C)C	?	?	-3.5%	15.5%	6.51µM*	-15.1%
SMILES	KB-3-1 cytotox	HT1080 IDH1KD tx	SW480 rerep	MCF10A rereplic	KB-V1 cytotox	HT1080-NT tox
c1ccc2c(N3CCCCCC3)nc(-c3ccncc3)nc2c1	i	?	-0.1%	?	18.4µM*	-5.0%
Cc1c2ccccc2c(C)c2c1ccc1ccccc12	i	?	1.84µM*	?	i	?
Cc1cc(S(=O)(=O)N2CCCOC2CNC(=O)C(=O)NCc2ccco2)ccc1F (stereo unspecified)	i	-3.9%	?	8.2µM*	?	15.7%
CN(C)CCCNC(=O)C[C@H]1C[C@H](C(=O)N2CCCCC2)[C@@]2(C)c3[nH]c4cc(-c5ccco5)ccc4c3CCN2C1=O	i	-19.0%	2.06µM*	?	i	?
N#C/C(=C(/O)c1ccc(Br)s1)c1nc2ccccc2[nH]1	6.51µM*	?	7.31µM*	2.91µM*	?	?
C[n+]1ccc(C(c2c[nH]c3ccccc23)c2cc[n+](C)c3ccccc23)c2ccccc21	1.46µM*	.	.	.	i	.
CCc1cc2c(SCC(=O)c3ccccc3)ncnc2s1	i	-1.4%	0.1%	7.3%	i	6.7%
O=C(COc1ccccc1)Nc1ccc(S(=O)(=O)N2CCCCCC2)cc1	i	-16.8%	2.9%	13.3%	16.4µM*	0.3%
O=C(Cn1c(=S)[nH]c2ccccc21)c1ccccc1	i	-7.7%	-4.7%	0.0%	?	-1.2%
CCC1=NN(C(=O)Cc2ccccc2)C(O)(c2ccncc2)C1 (stereo unspecified)	i	10.3%	0.4%	-4.0%	i	5.7%
CSc1ccc(/C=N\Nc2nncn2N)cc1	i	20.6µM*	7.4%	?	i	?
O=[N+]([O-])c1ccc(COc2ccc(-c3[nH]ncc3-c3ccc(Cl)cc3)c(O)c2)cc1	i	23.1µM*	?	23.1µM*	i	?
O=C(Nc1c(F)c(F)c(F)c(F)c1F)NC1CCCCC1	i	-0.2%	3.8%	2.0%	16.4µM*	-22.0%
Cc1ccccc1Nc1nc(N)nc(CSc2nc3ccccc3c(=O)n2CCCO)n1	i	-20.1%	4.3%	-4.2%	i	?
COCCCn1c(=N)c(C(=O)NCC2CCCO2)cc2c(=O)n3cc(C)ccc3nc21 (stereo unspecified)	i	.	.	.	?	.
O=c1c(-c2nnc(SCc3ccc(Cl)cc3)o2)cccn1Cc1ccccc1	i	?	18.7%	16.6%	4.61µM*	?
C[n+]1c2n(c3ccccc31)N=C(c1cc(C(C)(C)C)c(O)c(C(C)(C)C)c1)CS2	4.11µM*	7.31µM*	?	16.4µM*	i	23.1µM*

Screening data deposited in PubChem by National Center for Advancing Translational Sciences (NCATS).
